In the supplement of paper PMC6555819 one finds PBM binding z-score data, which are given here for 7 sequences.

Common to all, as to assay: PBM binding z-score (relative to random genomic background probes); higher = stronger binding; sequences stand for … in GC…GCGATTGACAGCGTAGAATGAAGG
The subject of assay [1] is FXR:RXRa (NR concentration 270 nM, RXRa partner concentration 90 nM). The procedure, abridged: (§1)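 Random background probes are the reference for binding z-scores. These scores derive from regression-normalized fluorescence on custom Agilent 4×180K protein-binding microarrays incubated 1 h with ligand-free nuclear receptor dimers. Binding was detected with antibodies against each partner (one per run).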

Assay [2] has as its system LXRa:RXRa (NR concentration 270 nM, RXRa partner concentration 90 nM). The essentials: as §1
Assay [3] relates to LXRa homodimer (NR concentration 270 nM). The procedure, abridged:
as §1

Assay [4] relates to LXRb:RXRa (NR concentration 270 nM, RXRa partner concentration 90 nM). The essentials: as §1
Assay [5] concerns LXRb homodimer (NR concentration 270 nM). The essentials:
as §1

The test system of assay [6] is PPARa:RXRa (NR concentration 270 nM, RXRa partner concentration 90 nM). The essentials: as §1
The test system of assay [7] is PPARg:RXRa (NR concentration 180 nM, RXRa partner concentration 90 nM). The procedure, abridged:
as §1

For assay [8], the system named is PPARg:RXRa 270nM:90nM, anti-RXR (NR concentration 270 nM, RXRa partner concentration 90 nM). The essentials:
as §1

Assay [9] concerns PPARg:RXRa 30nM:10nM, anti-RXR (NR concentration 30 nM, RXRa partner concentration 10 nM). The essentials:
as §1

Assay [10] deals with PPARg:RXRa 90nM:30nM, anti-RXR (NR concentration 90 nM, RXRa partner concentration 30 nM). The essentials:
as §1

Assay [11] concerns PPARg:RXRa DBDmut IVT, anti-RXR (DBD mutation: RXRa K156A/R161A, NR concentration 270 nM, RXRa partner concentration 90 nM). The procedure, abridged: as §1
The subject of assay [12] is PPARg:RXRa IVT, anti-PPARg (NR concentration 270 nM, RXRa partner concentration 90 nM). The procedure, abridged:
as §1

Assay [13] relates to PPARg DBDmut:RXRa IVT, anti-PPARg (DBD mutation: PPARg1 K132A/R137A, NR concentration 270 nM, RXRa partner concentration 90 nM). The procedure, abridged:
as §1

Assay [14] has as its system PPARg DBDmut IVT, anti-PPARg (DBD mutation: PPARg1 K132A/R137A, NR concentration 270 nM). The procedure, abridged:
as §1

The test system of assay [15] is PPARg homodimer (NR concentration 180 nM). The procedure, abridged: as §1
Assay [16] has as its system PXR:RXRa (NR concentration 270 nM, RXRa partner concentration 90 nM). The procedure, abridged: as §1
For assay [17], the system named is PXR homodimer (NR concentration 270 nM). The essentials:
as §1

For assay [18], the system named is RARa:RXR (NR concentration 270 nM, RXRa partner concentration 90 nM). The procedure, abridged: as §1
In assay [19] the test system is RARa homodimer (NR concentration 270 nM). The procedure, abridged:
as §1

In assay [20] the test system is RARb:RXRa (NR concentration 270 nM, RXRa partner concentration 90 nM). The essentials:
as §1

Regarding TGAATGAGGTTAGAGATCAGGGAACGTGGCGTCG, the PBM binding z-score was 0.893 in assay [1]; 0.556 in assay [2]; -0.223 in assay [3]; 0.296 in assay [4]; 0.27 in assay [5]; 2.47 in assay [6]. Besides, the PBM binding z-score in assay [7] was 2.82; in assay [8], 4.06; in assay [9], 2.73; in assay [10], 4.07; in [11], 0.771; in assay [12], 2.14. The PBM binding z-score in assay [13] is 0.576; in [14], 0.367; in assay [15], 0.476; in [16], 0.397; in [17], -0.359; in [18], 1.29. The PBM binding z-score in assay [19] was -0.00359; in assay [20], 1.3.
In the case of TCATATAGGTAAAACAGGTGAAAGTCGGCATCTA, the PBM binding z-score in assay [1] turned out to be 1.42; in [2] it was 1.1; in assay [3], 0.257; in assay [4], 1.01; in assay [5] it was 0.235; in assay [6], 1.82. The PBM binding z-score in assay [7] was found to be 1.12; in assay [8], 2.64; in [9], 4.06; in [10], 3.67; in [11], 3.88; in [12] it was 2.77. Further, the PBM binding z-score in assay [13] stood at 0.289; in [14], 1.07; in [15], 1.06; in assay [16], 0.972; in assay [17], 0.0725; in assay [18] it was 1.62. The PBM binding z-score is 1.05 in assay [19] and 0.579 in [20].
Regarding GCTGCTAGGTCAACTGATGGTCAGCTATAGCTCG, the PBM binding z-score in [1] amounted to 4.54; in assay [2], 3.25; in assay [3], 0.314; in [4] it was 2.01; in assay [5] it was 0.25; in assay [6], 3.81. In addition, the PBM binding z-score was 2.88 in [7]; 3.13 in [8]; 0.633 in assay [9]; 2.16 in assay [10]; 5.21 in assay [11]; 4.3 in assay [12]. In addition, the PBM binding z-score in assay [13] was -0.479; in [14] it was -0.34; in assay [15] it was 1.51; in assay [16], 1.3; in assay [17] it was -0.342; in [18], 2.91. For the same sequence, the PBM binding z-score in [19] came to 0.342; in assay [20], 4.31.
Turning to TTACCAAGGTGAAGGCCGTTGATCCCTCTGTAGA, the PBM binding z-score in assay [1] is 0.294; in assay [2], 0.227; in [3], -0.606; in assay [4], 0.138; in assay [5] it was -0.941; in [6], 1.33. The PBM binding z-score was found to be 0.354 in assay [7]; 1.33 in assay [8]; 0.659 in [9]; 0.916 in [10]; 1.67 in assay [11]; 2.18 in assay [12]. For the same sequence, the PBM binding z-score is -0.266 in assay [13]; 0.1 in [14]; 0.061 in [15]; 0.0988 in assay [16]; -0.493 in assay [17]; 0.33 in assay [18]. For the same sequence, the figures for the PBM binding z-score in assay [19] and in [20] were -0.621 and 1.34, respectively.
Turning to CATACAGGGTCAGCTAGGCCATAGTAGGGACGGC, the PBM binding z-score in assay [1] was 4.59; in assay [2] it was 3.07; in assay [3] it was -0.118; in assay [4], 2.31; in assay [5], 0.267; in assay [6] it was 4.32. In addition, the PBM binding z-score in assay [7] amounted to 3.69; in assay [8], 2.95; in [9], 1.21; in assay [10] it was 1.9; in [11] it was 0.879; in [12], 2.3. Besides, the PBM binding z-score stood at 0.763 in assay [13]; 0.466 in [14]; 1.7 in [15]; 2.69 in assay [16]; 0.334 in [17]; 3.47 in assay [18]. Moreover, the figures for the PBM binding z-score in assay [19] and in assay [20] were 0.85 and 4.01, respectively.
For the sequence TCTTGTAGATCAGCAGGTTAAGACAGCTGGCCAA, the PBM binding z-score is 0.409 in assay [1]; 0.423 in assay [2]; -0.459 in assay [3]; 0.114 in assay [4]; -0.579 in assay [5]; 0.79 in assay [6]. For the same sequence, the PBM binding z-score in assay [7] is -0.112; in [8] it was 1.46; in [9] it was 2.57; in assay [10], 2.02; in assay [11] it was 1.91; in [12], 0.417. Also, the PBM binding z-score was 0.269 in assay [13]; 0.156 in [14]; 0.137 in assay [15]; 0.129 in assay [16]; -0.0251 in [17]; 0.309 in assay [18]. Also, the PBM binding z-score was determined as 0.389 in assay [19] and 0.0665 in [20].
As for CCTTACGGGTCACTGGCAGGTTATAGCATTTGGA, the PBM binding z-score was 5.13 in assay [1]; 4.36 in assay [2]; 0.174 in assay [3]; 3.52 in assay [4]; -0.315 in assay [5]; 5.15 in assay [6]. Also, the PBM binding z-score in [7] was 4.06; in assay [8] it was 4.83; in [9] it was 1.9; in assay [10] it was 3.26; in [11], 2.85; in assay [12], 3.68. The PBM binding z-score in assay [13] was found to be 0.22; in [14] it was 1.16; in [15], 3.67; in assay [16], 4.02; in [17] it was 0.0403; in [18] it was 5.02. Further, the PBM binding z-score is 0.895 in [19] and 3.99 in assay [20].
